For eight compounds, growth results are on record in PubChem BioAssay (NCI).

The panel holds about 83,000 compounds, 20% with a hit somewhere; the sample as a whole holds those more often.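 Testing used 96-well plates and a 48-hour single-concentration exposure. Example: -40 means 40% of the starting cells died.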 Unmarked numbers belong to inactive results. Activity calls are given as the source filed them. The calls were made as follows: active = growth percent below 10; inactive = the rest.

Among the test systems are HCT-15 colon; HT29 colon; SNB-75 CNS; SNB-19 CNS; U251 CNS; PC-3 prostate; SK-MEL-5 melanoma; UACC-62 melanoma; LOX IMVI melanoma; SK-MEL-28 melanoma; SK-MEL-2 melanoma; EKVX NSCLC; SN12C renal; UO-31 renal; TK-10 renal; ACHN renal; CAKI-1 renal; A498 renal; CCRF-CEM leukemia; MOLT-4 leukemia.
Holding throughout (experiment): NCI-60 one-dose screen, 48 h (100 = growth as untreated, 0 = no growth, -100 = all killed)
What all share (conditions): 10 µM

With `CO[C@@H]1CSS[C@H]1Cn1nc(-c2ccc(Oc3ccccc3)cc2)c2c(N)ncnc21`, the growth in the test with HCT-15 colon is 66.9%; in the test on HT29 colon, 51.1%; in the test with SNB-75 CNS, 113%; in the test with SNB-19 CNS, 71.8%; with U251 CNS, 60%; in the test with PC-3 prostate, 51.7%. The growth with SK-MEL-5 melanoma was 25.7%; in the test with UACC-62 melanoma, -11.1% (active); in the test on LOX IMVI melanoma, 53.7%; in the test on SK-MEL-28 melanoma it was -0.701% (active); in the test on SK-MEL-2 melanoma, 64.7%; in the test on EKVX NSCLC, 42.8%. Further, the growth was 73.9% with SN12C renal; 27.2% in the test with UO-31 renal; 45.5% in the test with TK-10 renal; 68.2% in the test with ACHN renal; 47.6% with CAKI-1 renal; 67% in the test on A498 renal. Further, the growth with CCRF-CEM leukemia was 10.7%; in the test with MOLT-4 leukemia, 14%.

As to `COc1ccccc1[C@H]1C(C(=O)c2ccc(Cl)cc2)C2(N[C@@H]1c1ccccc1)C(=O)Nc1ccc(Cl)cc12` (stereo not given in full), the growth in the test with HCT-15 colon is 7.83% (active); in the test on HT29 colon it was -3.95% (active); in the test with SNB-75 CNS it was 40.9%; in the test on SNB-19 CNS, 21.2%; in the test with U251 CNS it was 17%; in the test on PC-3 prostate it was 13.3%. The growth with SK-MEL-5 melanoma is -75.4% (active); with UACC-62 melanoma, -27.3% (active); in the test with LOX IMVI melanoma, -74.6% (active); in the test on SK-MEL-28 melanoma, 35.1%; in the test with SK-MEL-2 melanoma it was -76.2% (active); with EKVX NSCLC, 8.9% (active). Moreover, the growth in the test with SN12C renal was -66.3% (active); in the test on UO-31 renal it was 6.99% (active); with TK-10 renal it was 31.4%; in the test on ACHN renal, 3.8% (active); in the test with CAKI-1 renal it was 8.2% (active); in the test with A498 renal, 13.1%. In addition, the growth in the test with CCRF-CEM leukemia was 5.19% (active); with MOLT-4 leukemia, -21.1% (active).

Turning to `Cc1cc(=O)oc2cc(OCCCCOc3ccc(/C=C/C(=O)Nc4ccc(F)c(Cl)c4)cc3)ccc12`, the growth is 97% in the test on HCT-15 colon; 111% with HT29 colon; 116% with SNB-75 CNS; 93.4% in the test on SNB-19 CNS; 95.1% in the test on U251 CNS; 99.6% with PC-3 prostate. Further, the growth in the test with SK-MEL-5 melanoma was 85.2%; in the test on UACC-62 melanoma, 92%; in the test on LOX IMVI melanoma it was 97.6%; in the test on SK-MEL-28 melanoma it was 93%; with SK-MEL-2 melanoma, 117%; with EKVX NSCLC, 96.4%. Also, the growth was 96.4% in the test with SN12C renal; 86.1% with UO-31 renal; 112% in the test on TK-10 renal; 107% in the test on ACHN renal; 96% in the test with CAKI-1 renal; 108% in the test with A498 renal. Besides, the growth was 92.7% in the test on CCRF-CEM leukemia and 93.5% in the test with MOLT-4 leukemia.

For `N#Cc1ccc(-c2nn(-c3ccc(C(=O)O)cc3)cc2CNc2ccc(Cl)cc2)cc1`, the growth in the test with HCT-15 colon was 47.3%; in the test on HT29 colon it was 100%; in the test on SNB-75 CNS it was 107%; with SNB-19 CNS, 75.9%; in the test with U251 CNS, 76.8%; in the test with PC-3 prostate, 65.2%. Moreover, the growth was 76% in the test with SK-MEL-5 melanoma; 61.2% in the test with UACC-62 melanoma; 60.8% in the test with LOX IMVI melanoma; 77.6% in the test with SK-MEL-28 melanoma; 96.2% with SK-MEL-2 melanoma; 67.8% with EKVX NSCLC. For the same compound, the growth was 82.2% with SN12C renal; 61.8% with UO-31 renal; 108% in the test on TK-10 renal; 74.6% in the test with ACHN renal; 71.2% with CAKI-1 renal; 111% with A498 renal. Further, the growth in the test with CCRF-CEM leukemia was 77.5%; in the test on MOLT-4 leukemia, 68.8%.

Take `Cc1ccc2nc(COc3ccc(C(=O)NNC(=S)NC(=O)c4ccccc4)cc3)[nH]c2c1`: the growth in the test on HCT-15 colon was 14.9%; with HT29 colon, 43.6%; in the test with SNB-75 CNS, 41.6%; in the test on SNB-19 CNS it was 52.4%; in the test with U251 CNS, 43.3%; in the test with PC-3 prostate, 50.2%. Besides, the growth in the test on SK-MEL-5 melanoma is 46.1%; in the test on UACC-62 melanoma, 51.9%; in the test on LOX IMVI melanoma, 34%; in the test with SK-MEL-28 melanoma, 55.6%; in the test on SK-MEL-2 melanoma it was 68.9%; in the test on EKVX NSCLC it was 51.6%. Besides, the growth was 58.1% with SN12C renal; 18.6% in the test with UO-31 renal; 67.8% in the test with TK-10 renal; 23.6% with ACHN renal; 26.8% with CAKI-1 renal; 97.3% in the test with A498 renal. The growth in the test on CCRF-CEM leukemia is 51.5%; in the test with MOLT-4 leukemia, 52.6%.

In the case of `COc1ccc(-c2cc(C(=O)N=Nc3c(O)[nH]c4ccc(Br)cc34)c3ccccc3n2)cc1`, the growth with HCT-15 colon is -60.8% (active); in the test with HT29 colon, -1.14% (active); in the test on SNB-75 CNS it was 108%; in the test with SNB-19 CNS, -3.47% (active); with U251 CNS it was -67.7% (active); in the test on PC-3 prostate it was 23.1%. In addition, the growth is 84.8% in the test on SK-MEL-5 melanoma; 32.6% with UACC-62 melanoma; -51.5% (active) in the test on LOX IMVI melanoma; 65.9% in the test on SK-MEL-28 melanoma; 122% with SK-MEL-2 melanoma; 44.4% with EKVX NSCLC. The growth in the test with SN12C renal is 5.56% (active); in the test with UO-31 renal, 43.2%; in the test on TK-10 renal, 97.8%; in the test on ACHN renal it was 24.5%; with CAKI-1 renal, 57.1%; in the test with A498 renal, 143%. In addition, the growth in the test on CCRF-CEM leukemia is 18.9%; in the test on MOLT-4 leukemia, 4.15% (active).

For `COc1ccc(-c2c(N)c(=O)n(C)c3ccccc23)cc1`, the growth is 49.7% with HCT-15 colon; 59.9% with HT29 colon; 75.4% in the test on SNB-75 CNS; 62.1% in the test on SNB-19 CNS; 47.8% in the test with U251 CNS; 46.9% in the test with PC-3 prostate. The growth in the test with SK-MEL-5 melanoma is 57.7%; with UACC-62 melanoma, 38.1%; with LOX IMVI melanoma, 45.9%; in the test on SK-MEL-28 melanoma, 86.5%; in the test with SK-MEL-2 melanoma, 77.4%; in the test on EKVX NSCLC, 52.4%. Besides, the growth in the test on SN12C renal is 52.8%; in the test with UO-31 renal, 29.7%; in the test with TK-10 renal, 118%; in the test on ACHN renal, 59.4%; in the test with CAKI-1 renal, 62.1%; in the test with A498 renal it was 110%. Also, the growth was 54.6% in the test with CCRF-CEM leukemia and 37.3% in the test on MOLT-4 leukemia.

Consider `O=C(Nc1ccc(Cl)c(C(F)(F)F)c1)c1cncc(C#Cc2cnc3ccc(N4CCOCC4)nn23)c1`, for which the growth is 15.8% in the test on HCT-15 colon; 8.82% (active) in the test on HT29 colon; -1.28% (active) in the test on SNB-75 CNS; -10.8% (active) with SNB-19 CNS; 20.2% in the test with U251 CNS; 23.4% in the test on PC-3 prostate. Also, the growth in the test with SK-MEL-5 melanoma is 4.01% (active); in the test on UACC-62 melanoma it was -10.3% (active); with LOX IMVI melanoma, -48.9% (active); in the test with SK-MEL-28 melanoma, 0.817% (active); in the test on SK-MEL-2 melanoma, -33.8% (active); in the test on EKVX NSCLC it was 19.2%. Moreover, the growth in the test on SN12C renal was 6.18% (active); with UO-31 renal, -33.6% (active); in the test with TK-10 renal, 23.8%; in the test with ACHN renal, -35% (active); in the test on CAKI-1 renal it was 9.84% (active); with A498 renal it was -19.3% (active). The figures for the growth in the test with CCRF-CEM leukemia and in the test with MOLT-4 leukemia were 37.5% and 0.617% (active), respectively.
